Many of the other results were omitted from the sample, so hits are more common in it than they were.
Vaccinia pol inh = inhibitors of vaccinia virus processive DNA synthesis (E9 polymerase). in vitro processive DNA synthesis, absorbance read-out; hits give low values. normalized absorbance, % (concentration not given with the values). 0.94% of 46,000 active. AID 493162; in the data active = normalized absorbance mostly below about 85%, no sharp cut-off; inactive = mostly above about 86%
* hit, by the source's call.

SMILES	Vaccinia pol inh
Cc1nnc(Sc2cc(C(=O)NCc3ccccn3)c3ccccc3n2)s1	98
[O-][n+]1ccccc1SC/C=C/c1ccccc1	98
Cc1nn(C(C)(C)C)c(OC(=O)c2ccccc2)c1Sc1ccccc1	88
CC(C)(C)n1nc2c(c1NC(=O)COc1ccccc1)CSC2	101
O=C(O)c1ccc(/C=N/N2C(=O)c3cccc4cccc(c34)C2=O)cc1	102
O=c1c2ccccc2nc(SCc2c(F)cccc2F)n1Cc1ccccc1	76*
Cc1c(C)n(CCN(C)C)c2ccc(C(=O)OCCN(C)C)cc12	62*
COc1ccc(OC)c(NC(=O)c2cccnc2)c1	100
O=c1cc(-c2ccc(O)cc2)oc2cc(O)cc(O)c12	85*
O=C(O)c1cc(-c2ccccc2Cl)on1	101
c1ccc2cc(CNCCc3ccc4c(c3)OCO4)ccc2c1	105
NC(=Nc1ccccc1)SCC(=O)Nc1nonc1N	100
Oc1ccc(Br)cc1C=NCc1ccccc1	98
CC(=O)/C(C#N)=C(\N=C\N(C)C)SCc1c(Cl)cccc1Cl	102
CC(C)c1ccc([C@@H]2Nc3ccc(C(=O)O)cc3[C@@H]3C=CC[C@@H]32)cc1	23*
COc1cccc(C(=O)N2c3ccccc3C(Nc3ccccc3)CC2C)c1 (configuration not stated)	100
Cc1nc(C)c(C#N)c(-c2c(Cl)cccc2Cl)c1C#N	103
O=C(CN1C(=O)/C(=C/c2ccccc2)SC1=S)NC1CCCCC1	100
CCn1c(C)nc2cc(NC(=O)C(F)(F)F)ccc21	90
COc1ccc2cc3cc(C(=O)NCc4ccco4)oc3nc2c1	87
CN(C)C=NC(=S)c1ccc(-c2cccs2)s1	78*
CC(Sc1nc2ccccc2[nH]1)C(=O)Nc1nnc(-c2ccc(F)cc2)s1 (configuration not stated)	101
CN1C(=O)NC(c2cccnc2)C(C(=O)c2cccs2)C1(O)C(F)(F)F (configuration not stated)	100
O=C(OCC(=O)N1CCc2ccccc21)c1n[nH]c2ccccc12	112
NS(=O)(=O)c1ccc2c3c(cccc13)C(=O)N2	96
SMILES	Vaccinia pol inh
COc1ccc(OCCn2cc(C=C3C(=O)N(C)C(=O)N(C)C3=O)c3ccccc32)cc1	100
CCOC(=O)[C@@H]1Nc2ccc(C(=O)O)cc2[C@@H]2C=CC[C@H]12	56*
CN1CCN(C(=O)Cc2ccc(F)cc2)CC1	101
CCCC(C(=O)O)N1C(=O)/C(=C/c2ccccc2Cl)SC1=S (configuration not stated)	56*
CCOC(=O)CC1(C)NNC(=S)NN1	100
O=C(Nc1ccc(N2CCCCC2)cc1)c1cc(C(F)(F)F)cc(C(F)(F)F)c1	96
CCC(C)NC(=O)c1cc(-c2ccccc2O)no1 (configuration not stated)	92
Cc1ccc(C(=O)NCc2ccc3[nH]c4c(c3c2)CCCC4)cc1C	103
COC(=O)CC1(O)C(=O)C=C(c2ccc(C)cc2)N1c1ccccc1OC (configuration not stated)	101
O=C1Nc2ccccc2O/C1=C\c1ccccc1	106
COc1ccc2nc(NC(=O)/C=C/c3cccs3)sc2c1	99
COc1ccc(-c2c(C)oc3cc(O)ccc3c2=O)cc1	101
COc1ccc2cc3cc(C(=O)NCCC(C)C)sc3nc2c1	102
CN(C)c1ccc(C(=C2C=CC(=[N+](C)C)C=C2)c2ccc(N(C)C)cc2)cc1	49*
Cc1cc(OCC(=O)NC(Cc2c[nH]c3ccccc23)C(=O)O)cc(C)c1Cl (configuration not stated)	60*
Cc1cc(C)nc(NC#N)n1	101
COc1ccc(-c2c3c(=O)n(C)c(=O)n(C)c3cn2-c2cccc(NC(C)=O)c2)cc1	104
O=C(COc1ccc2ccccc2c1)NCc1ccc2c(c1)OCO2	106
CC(C)c1ccc(NC(=O)COC(=O)/C=C/c2ccco2)cc1	110
Cc1cccc(-c2noc(CNC(=O)C(C)(C)Oc3ccc(Cl)cc3)n2)c1	99
O=C(NCCc1ccccc1)c1csc2c1CCCCC2	101
c1ccc(-c2csc3nc4ccccc4n23)cc1	86
Cc1ccc(CSc2nc3ccccc3c(=O)n2Cc2ccccc2)cc1	102
COc1ccc(C2c3c(oc4ccccc4c3=O)C(=O)N2CCCO)cc1 (configuration not stated)	98
CC(=O)Nc1ccc(N=Cc2ccc(OC(=O)c3ccccc3Br)cc2O)cc1	82*
SMILES	Vaccinia pol inh
CCC(C(=O)O)n1nc(C)c2sc3ccccc3c2c1=O (configuration not stated)	102
O=C1CC(c2ccccc2)c2c(ccc3ccccc23)N1 (configuration not stated)	84*
O=C(NCC1CCCO1)c1cc2sc3ccccc3c2s1 (configuration not stated)	66*
CCOc1ccc(NC(=O)CC2C(=O)N(C)C(=S)N2CCc2ccccc2)cc1 (configuration not stated)	100
COc1ccc(Cl)cc1NC(=O)Nc1ccc(N(C)C)cc1	102
CCOC(=O)c1ccc2c(c1)c(C)c(C)n2Cc1ccccc1	99
CC1(C)CCCC(C)(C)N1CC(O)COc1ccccc1Br (configuration not stated)	108
Cc1c2c(cc3c4c(c(=O)oc13)CCCC4)CN(CCc1ccc(F)cc1)CO2	106
CCOc1cccc2sc(NC(=O)c3ccccc3F)nc12	105
CCCNC(=O)c1cnn2c(C)c(Cc3ccccc3)c(C)nc12	99
Oc1ccccc1C=Nc1ccc(-c2nc3ccccc3s2)cc1	100
Cc1ccc2nc(C)cc(C(=O)OCC(=O)C(C)(C)C)c2c1	96
O=C(NC(=O)c1ccccc1Cl)NC1CC1	96
N#CC1=C(SCC(=O)N(c2ccccc2)c2ccccc2)NC(=O)CC1c1ccccc1F (configuration not stated)	102
CCn1c2ccccc2c2cc(N)ccc21	92
CC1(C)CC(C)(c2ccccc2)c2cc(SC#N)ccc2N1 (configuration not stated)	100
Cc1ccc(CN2COc3c(Cl)cc4c(C)c(C)c(=O)oc4c3C2)cc1	69*
C=CCn1c2ccccc2c2nc3ccccc3nc21	92
CC(=O)Nc1ncnc2sc3c(c12)CCCC3	99
CC(=O)N(C(C)=O)c1nccc(-c2c(-c3ccccc3)noc2C)n1	97

Bioassay records: PubChem, ICCB-Longwood Screening Facility, Harvard Medical School
